# In PubChem BioAssay:
# Some of the results follow. Activity calls are given as the source filed them.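 Rule for the calls, unless noted: active = mean inhibition above about 50% in the one-dose retest (limit read from the data); inactive = the rest.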
# Experiments:
# [1] = biological target: Sentrin-specific protease 8 (Homo sapiens) (UniProt Q96LD8); experiment: SENP8 protease inhibitors, retest, confirmation, biochemical, luminescence, single concentration (AID 488912;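 active = mean inhibition across replicates above about 50%, limit read from the data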); details: Recombinant SENP8, Z-RLRGG-aminoluciferin luminescence, 60 min; at 12.5 µM; stronger effect = higher value
# [2] = biological target: Sentrin-specific protease 6 (Homo sapiens) (UniProt Q9GZR1); experiment: SENP6 protease inhibitors, confirmation, biochemical, luminescence, single concentration (AID 488915); details: recombinant SENP6, Z-RLRGG-aminoluciferin luminescence; at 12.5 µM; stronger effect = higher value
# [3] = biological target: Sentrin-specific protease 7 (Homo sapiens) (UniProt Q9BQF6); experiment: SENP7 protease inhibitors, retest, confirmation, biochemical, luminescence, single concentration (AID 488917); details: recombinant SENP7, Z-RLRGG-aminoluciferin luminescence, 40 min; at 12.5 µM; stronger effect = higher value
# [4] = biological target: Caspase-3 (Homo sapiens) (UniProt P42574); experiment: caspase-3 protease inhibitors, confirmation, selectivity assay for SENP inhibitor project, biochemical, single concentration (AID 488918;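 active = mean inhibition above about 50%, limit read from the data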;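 note: plate controls were enzyme with DMSO for no effect and wells without caspase-3 for full effect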); details: purified caspase-3, Z-DEVD-aminoluciferin luminescence, 60 min; at 12.5 µM; stronger effect = higher value
# [5] = luciferase luminescence interference by compounds, confirmation, artefact control for SENP inhibitor project, biochemical, single concentration, SENP8 reaction pre-completed (AID 488919;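 active = mean inhibition above about 50% when retested at one dose, limit read from the data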;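 note: plate controls were DMSO wells with completed reaction for no effect and substrate without enzyme for full effect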); details: Pre-incubated SENP8/Z-RLRGG-aminoluciferin, at 12.5 µM, stronger effect = higher value
# [6] = Apaf-1 inhibitors, single-dose retest, confirmation, biochemical, fluorescence, DEVD-Rh110, 20 µM (AID 504614;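 active = mean inhibition of at least 40% at 20 µM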;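 note: plate controls were DMSO wells for no effect and DEVD-CHO caspase inhibitor control wells for full effect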); details: reconstituted apoptosome, caspase-3 DEVD-Rh110 fluorescence; at 20 µM; stronger effect = higher value
# [7] = Rh110 fluorescence interference by putative Apaf-1 inhibitors, confirmation, artefact control for Apaf-1 inhibitor project, biochemical, 20 µM (AID 504615;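 active = signal rise of 40% or more at 20 µM, treated as a fluorescence artifact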); details: quenched caspase reaction, at 20 µM, stronger effect = higher value
# [8] = inhibition of Brca1/Bard1 split-luciferase complementation, confirmation, counter-screen for Mdm2/MdmX interaction inhibitor project, luminescence, single concentration (AID 504668; call rule not given here); details: Brca1/Bard1 bimolecular luciferase complementation counterscreen, at 8 µM, stronger effect = higher value
# [9] = HIF-2a reporter inhibitor retest, confirmation, luminescence, 786-0 RCC cells (AID 651580;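 active = mean inhibition across four replicates of at least 40 percent at the single tested concentration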); details: HIF-2a luciferase reporter luminescence, overnight, at 18.8 µM, stronger effect = higher value
# [10] = HIF-1a luciferase reporter signal reduction – MiaPaCa-2 cells, single concentration, counter-screen for HIF-2a inhibitor project, confirmation (AID 651589;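 active = mean inhibition of the reporter signal across four replicates at the single tested dose of 50% or more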); details: MiaPaCa-2 HIF-1a luciferase reporter, desferoxamine, overnight; at 18.8 µM; stronger effect = higher value
# [11] = test system: Rat fibroblasts (CREF); experiment: Peg3 promoter luciferase inhibitors, potency, dose response, cell-based, HeLa, CREF/GAPDH counter-screen panel (AID 624167); details: CREF/GAPDH counter-screens; run 1, dose range 1, at 100 µM (top of the series)
# [12] = test system: Rat fibroblasts (CREF); experiment: as above; details: CREF/GAPDH counter-screens; run 2, dose range 1, at 100 µM (top of the series)
# Sequence of Caspase-3 (Homo sapiens) (P42574 28-227 limits assumed): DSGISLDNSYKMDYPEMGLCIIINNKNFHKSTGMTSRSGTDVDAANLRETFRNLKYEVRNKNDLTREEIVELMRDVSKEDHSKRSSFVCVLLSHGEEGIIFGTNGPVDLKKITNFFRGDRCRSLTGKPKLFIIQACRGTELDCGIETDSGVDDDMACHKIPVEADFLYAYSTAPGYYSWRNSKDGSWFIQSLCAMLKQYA
# Sequence of Sentrin-specific protease 6 (Homo sapiens) (Q9GZR1 628-1112 limits assumed): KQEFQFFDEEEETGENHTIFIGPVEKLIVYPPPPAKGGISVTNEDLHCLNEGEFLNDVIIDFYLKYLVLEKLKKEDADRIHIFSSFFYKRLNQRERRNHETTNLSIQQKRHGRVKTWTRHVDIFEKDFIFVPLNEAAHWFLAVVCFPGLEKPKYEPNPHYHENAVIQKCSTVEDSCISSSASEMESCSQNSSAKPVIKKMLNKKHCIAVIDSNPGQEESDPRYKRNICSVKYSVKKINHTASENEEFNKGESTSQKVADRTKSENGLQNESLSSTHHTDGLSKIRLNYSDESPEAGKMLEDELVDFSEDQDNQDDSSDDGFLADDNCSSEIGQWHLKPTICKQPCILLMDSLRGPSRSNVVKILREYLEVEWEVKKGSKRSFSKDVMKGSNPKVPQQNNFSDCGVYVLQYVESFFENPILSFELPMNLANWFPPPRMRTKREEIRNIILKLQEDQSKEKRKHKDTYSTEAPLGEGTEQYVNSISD
# Sequence of Sentrin-specific protease 7 (Homo sapiens) (Q9BQF6 706-1050 limits assumed): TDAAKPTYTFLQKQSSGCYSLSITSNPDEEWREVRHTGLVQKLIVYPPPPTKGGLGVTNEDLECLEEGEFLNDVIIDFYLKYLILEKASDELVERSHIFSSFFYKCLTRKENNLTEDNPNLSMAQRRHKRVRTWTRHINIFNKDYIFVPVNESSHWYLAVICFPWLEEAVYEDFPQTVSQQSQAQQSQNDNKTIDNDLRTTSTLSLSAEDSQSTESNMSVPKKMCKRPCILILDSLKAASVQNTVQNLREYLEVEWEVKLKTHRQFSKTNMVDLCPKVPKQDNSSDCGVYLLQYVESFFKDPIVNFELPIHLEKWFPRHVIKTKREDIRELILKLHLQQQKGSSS
# Sequence of Sentrin-specific protease 8 (Homo sapiens) (Q96LD8 whole entry, looked up): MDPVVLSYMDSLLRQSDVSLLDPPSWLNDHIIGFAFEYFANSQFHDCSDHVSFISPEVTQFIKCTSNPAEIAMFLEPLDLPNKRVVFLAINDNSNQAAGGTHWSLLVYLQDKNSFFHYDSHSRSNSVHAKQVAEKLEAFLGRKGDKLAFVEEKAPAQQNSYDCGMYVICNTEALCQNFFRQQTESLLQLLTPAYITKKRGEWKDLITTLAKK
smiles,measurement,setting,value
Cc1[nH][nH]c(=O)c1C(c1ccc(-c2ccc(Cl)cc2)o1)c1c(C)[nH][nH]c1=O,inhibition,[1],-6.8% (inactive)
same,inhibition,[2],16% (inactive)
same,inhibition,[3],2.9% (inactive)
same,inhibition,[4],7.2% (inactive)
same,inhibition,[5],1.7% (inactive)
same,inhibition,[6],18% (inactive)
same,activation (fluorescence interference),[7],-1.73% (inactive)
CC(OC(=O)c1ccc2ccccc2n1)C(=O)c1ccccc1 (stereo not drawn),inhibition,[1],54.3% (active)
same,inhibition,[2],50% (inactive)
same,inhibition,[3],87.7% (active)
same,inhibition,[4],75% (active)
same,inhibition,[5],64.5% (active)
COc1ccccc1C(=O)Nc1ccc(NC(=O)c2ccco2)c(C)c1,inhibition,[1],45.3% (inactive)
same,inhibition,[2],47.1% (inactive)
same,inhibition,[3],81.2% (active)
same,inhibition,[4],82.5% (active)
same,inhibition,[5],58.6% (active)
Cc1ccc(O)c(CNc2nc3ccccc3n2C)c1,inhibition,[1],-5% (inactive)
same,inhibition,[2],-7.9% (inactive)
same,inhibition,[3],7.6% (inactive)
same,inhibition,[4],8.9% (inactive)
same,inhibition,[5],-0.5% (inactive)
Nc1ccccc1/C=N\N=C/c1ccccc1N,inhibition,[1],52.9% (active)
same,inhibition,[2],45.3% (inactive)
same,inhibition,[3],85.6% (active)
same,inhibition,[4],68.3% (active)
same,inhibition,[5],3.9% (inactive)
Oc1ccc(N=Cc2sc3ccccc3c2Cl)cc1,inhibition,[1],-10.7% (inactive)
same,inhibition,[2],-2.2% (inactive)
same,inhibition,[3],49.3% (inactive)
same,inhibition,[4],1.9% (inactive)
same,inhibition,[5],20.8% (inactive)
same,inhibition,[6],14.4% (inactive)
same,activation (fluorescence interference),[7],5.12% (inactive)
C/C(=C\C(=O)c1ccccc1)Nc1cccc(O)c1,inhibition,[1],43.1% (inactive)
same,inhibition,[2],47.3% (inactive)
same,inhibition,[3],82.2% (active)
same,inhibition,[4],39.4% (inactive)
same,inhibition,[5],66.4% (active)
Cc1sc(NC(=O)c2ccc3ncsc3c2)c(C(N)=O)c1C,inhibition,[1],-15.3% (inactive)
same,inhibition,[2],-7.6% (inactive)
same,inhibition,[3],-2.8% (inactive)
same,inhibition,[4],3.3% (inactive)
same,inhibition,[5],-10.5% (inactive)
C/C(=N\NC(=O)CNc1cccc2ccccc12)c1ccc(Br)s1,inhibition,[1],-9.7% (inactive)
same,inhibition,[2],-9.8% (inactive)
same,inhibition,[3],-3.4% (inactive)
same,inhibition,[4],-2.4% (inactive)
same,inhibition,[5],-7.4% (inactive)
same,inhibition,[6],13.9% (inactive)
same,activation (fluorescence interference),[7],3.87% (inactive)
Cc1ccc(C(=O)N/N=C\c2cc(Br)c(Br)o2)cn1,inhibition,[1],3.5% (inactive)
same,inhibition,[2],12.7% (inactive)
same,inhibition,[3],8.1% (inactive)
same,inhibition,[4],12.1% (inactive)
same,inhibition,[5],-0.7% (inactive)
same,inhibition,[6],4.66% (inactive)
same,activation (fluorescence interference),[7],-11.2% (inactive)
COCCN(CCOC)c1nc(N)c2c(N)nc3c(c2c1C#N)CC(=O)N3Cc1ccc(Cl)cc1,inhibition,[1],-5.5% (inactive)
same,inhibition,[2],-0.6% (inactive)
same,inhibition,[3],5.3% (inactive)
same,inhibition,[4],3.6% (inactive)
same,inhibition,[5],-3.7% (inactive)
O=C(Nc1cccc([N+](=O)[O-])c1)c1ccc2c(c1)OCO2,inhibition,[1],29.3% (inactive)
same,inhibition,[2],38.2% (inactive)
same,inhibition,[3],88% (active)
same,inhibition,[4],65.1% (active)
same,inhibition,[5],9.5% (inactive)
O=c1c2c(nc3n1CCCCC3)sc1c(O)cccc12,inhibition,[1],53.6% (active)
same,inhibition,[2],49.2% (inactive)
same,inhibition,[3],75.5% (active)
same,inhibition,[4],59.4% (active)
same,inhibition,[5],61.9% (active)
c1ccc(Nc2nc(-c3ccncc3)cs2)nc1,inhibition,[1],84.9% (active)
same,inhibition,[2],85.1% (active)
same,inhibition,[3],97.3% (active)
same,inhibition,[4],84% (active)
same,inhibition,[5],45.3% (inactive)
Nc1[nH][nH]c(=O)c1N=Nc1ccc2c(c1)OCO2,inhibition,[1],41.3% (inactive)
same,inhibition,[2],39.2% (inactive)
same,inhibition,[3],67.3% (active)
same,inhibition,[4],74% (active)
same,inhibition,[5],12% (inactive)
Cc1ccc(S(=O)(=O)C(C#N)c2nc3ccccc3nc2N2CCCC2)cc1C (stereo not drawn),inhibition,[1],6.9% (inactive)
same,inhibition,[2],9.5% (inactive)
same,inhibition,[3],4.3% (inactive)
same,inhibition,[4],4.2% (inactive)
same,inhibition,[5],3% (inactive)
Cc1ccc(-n2cc3ccc([N+](=O)[O-])cc3n2)cc1,inhibition,[1],-5.1% (inactive)
same,inhibition,[2],20.7% (inactive)
same,inhibition,[3],61.5% (active)
same,inhibition,[4],18.7% (inactive)
same,inhibition,[5],-2.9% (inactive)
CN(CC(=O)Nc1ccc(Cl)cc1)C(=O)CNC(=O)c1ccc2ccccc2c1,inhibition,[1],15.1% (inactive)
same,inhibition,[2],12.3% (inactive)
same,inhibition,[3],66.3% (active)
same,inhibition,[4],21.6% (inactive)
same,inhibition,[5],1.1% (inactive)
CC(C)(C)c1ccc(NC(=O)NCc2ccco2)cc1,inhibition,[1],-28.3% (inactive)
same,inhibition,[2],-17.7% (inactive)
same,inhibition,[3],-5.7% (inactive)
same,inhibition,[4],-5.5% (inactive)
same,inhibition,[5],-7.2% (inactive)
CN(c1ccc2nc3ccccc3c(=O)n2n1)C1CCCCC1,inhibition,[8],27.7% (active)
same,inhibition,[9],91.2% (active)
same,inhibition,[10],97.8% (active)
same,inhibition,[11],98.4%
same,inhibition,[12],98.9%
